GLS inh: glutaminase GLS (human) inhibition | O94925 | GLS enzymatic activity, qHTS titration | Potency, µM (highest dose often 45.5 µM), for the others: at the highest dose activity change, negative = inhibition, usual class: inhibitors | 410,000 tested, 0.21% active; further: on the % scale 0 is the no-effect control and ±100 the full control effect
Target sequence (O94925 whole entry, looked up): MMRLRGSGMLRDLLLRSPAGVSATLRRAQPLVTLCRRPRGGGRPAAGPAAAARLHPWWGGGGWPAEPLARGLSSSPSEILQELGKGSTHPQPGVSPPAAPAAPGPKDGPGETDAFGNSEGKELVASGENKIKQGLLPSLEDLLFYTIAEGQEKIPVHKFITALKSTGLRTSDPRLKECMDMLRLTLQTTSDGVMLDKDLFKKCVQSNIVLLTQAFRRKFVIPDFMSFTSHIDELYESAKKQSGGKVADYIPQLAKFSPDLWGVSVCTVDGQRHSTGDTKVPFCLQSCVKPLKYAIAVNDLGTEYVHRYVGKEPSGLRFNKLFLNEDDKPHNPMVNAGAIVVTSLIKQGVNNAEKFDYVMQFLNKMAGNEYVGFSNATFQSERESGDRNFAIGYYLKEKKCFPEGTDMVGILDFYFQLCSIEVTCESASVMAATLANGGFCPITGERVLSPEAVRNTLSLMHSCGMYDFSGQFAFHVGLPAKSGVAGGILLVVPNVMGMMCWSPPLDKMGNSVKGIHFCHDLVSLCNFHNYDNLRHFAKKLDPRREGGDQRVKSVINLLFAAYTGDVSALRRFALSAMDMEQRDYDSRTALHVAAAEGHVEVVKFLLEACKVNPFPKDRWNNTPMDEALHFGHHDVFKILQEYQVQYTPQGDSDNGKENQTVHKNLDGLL
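Glutamate formation by hKGA was monitored fluorometrically using coupled glutamate oxidase, HRP and Amplex Red. Substrate was added as 1 mM L-glutamine solution; incubation was 30 min at RT after an initial read.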
POLI inh: inhibitors of human DNA polymerase iota; AID 588590; Pol iota fluorescent replication assay, 10 min; 390,000 tested, 1% active; Q9UNA4; Potency, µM (series often up to 115 µM), for the others: at the top dose activity, negative = inhibition, actives largely listed as inhibitors
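Fluorescent replication assay read twice, at 0 min and 10 min after adding 50 nM (final) substrate. Enzyme (10 nM) and compounds were first incubated 15 min at room temperature; enzyme-free buffer wells were negative controls.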
APEX1 inh: blocks human APE1 abasic DNA cleavage; P27695; recombinant APE1, TAMRA/BHQ-2 abasic DNA cleavage fluorescence; Potency, µM (highest dose often 65.8 µM), for the others: at the highest dose activity change, negative = inhibition, actives largely listed as inhibitors; 350,000 tested, 0.35% active; AID 2517;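 further: plate controls were vehicle for no effect and reference inhibitor for full effect; nearly all actives have a fitted effect of over 55% in size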
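Activity was derived from the fluorescence gain between first and third kinetic reads (60 s intervals, ex 525/em 598 nm) after 50 nM THF-abasic TAMRA/BHQ-2 duplex was added to 0.75 nM APE1 preincubated 15 min with compound.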
POLK inh: DNA polymerase kappa (human) inhibition. Q9UBT6. Potency, µM (titrated, usually from 107 µM), for the others: at the top dose activity, negative = inhibition, hits mostly inhibitors. purified Pol kappa, fluorescent DNA synthesis assay, 10 min. 400,000 tested, 0.53% active; further: on the % scale 0 is the no-effect control and ±100 the full control effect
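10 nM Pol kappa preincubated 15 min at room temperature with compounds, then reaction started with substrate at 50 nM final. Fluorescence read kinetically at 0 and 10 min; buffer-only wells served as negative control.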
POLH inh: blocks human DNA polymerase eta activity; Q9Y253; recombinant Pol eta, fluorescent DNA replication assay; Potency, µM (highest dose often 114 µM), for inactives: at the top dose activity change, negative = inhibition, usual class: inhibitors; 390,000 tested, 1.2% active; further: on the % scale 0 is the no-effect control and ±100 the full control effect
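Pol eta (10 nM) was preincubated with compounds for 15 min at room temperature, after which fluorescent replication substrate (50 nM final) was added to start the reaction. Fluorescence was read kinetically at 0 and 10 min.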
POLB inh: blocks human DNA polymerase beta activity; Pol beta primer extension/strand displacement, fluorescence kinetic; Potency, µM (highest dose often 114 µM), inactives show at the top dose activity change, negative = inhibition, usual class: inhibitors; 340,000 tested, 1.3% active; AID 485314; further: on the % scale 0 is the no-effect control and ±100 the full control effect
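Pol beta (10 nM) and compounds were preincubated 15 min at room temperature, then 50 nM substrate (final) started primer extension/strand displacement. Reads were taken at 0 and 10 min; concentration-response data were fitted to a four-parameter Hill equation.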
An asterisk follows results filed as active; [ ] = another dose, or the depositor's remark. Compounds with a hit are over-represented: about 2.4% of the library has one in this group of screens. The call rests on the fitted dose curve; in most records, active means well fitted curve in the direction sought with a large enough effect; inconclusive means small, poorly fitted or top-dose-only effect, or another doubt; inactive means no such curve, though single readings can be large; an effect the other way counts as inactive or inconclusive. Potency means the concentration at half of the fitted maximal effect.

Results for C=CCc1cc(C=C2C(=O)NC(=O)NC2=O)cc(OC)c1OCc1ccc(C(=O)O)cc1 ?
GLS inh: -1%; POLI inh: inconclusive; APEX1 inh: -8%; POLK inh: -20%; POLH inh: 50µM*; POLB inh: inconclusive

What do the screens show for `O=C(Nc1cc[c]([Sb](=[O])([OH])[OH])cc1)c1ccccc1`?
POLI inh: inconclusive; POLK inh: 6.3µM*

What do the screens show for `O=C(O)Cn1cc(/C=C2\C(=O)NC(=O)N(c3ccc(Br)cc3)C2=O)c2ccccc21`?
GLS inh: -6%; POLI inh: 32µM*; APEX1 inh: 33%; POLK inh: -17%; POLH inh: inconclusive; POLB inh: 22%

How did CNS(=O)(=O)c1ccc(-c2ccc(C=C3C(=O)NC(=O)NC3=O)o2)cc1 do in these assays?
GLS inh: -12%; POLI inh: 22µM*; APEX1 inh: 3%; POLK inh: 3%; POLH inh: -8%; POLB inh: inconclusive

How did CN1C(=O)C(=Cc2ccc(N3CCCCCC3)o2)C(=O)N(C)C1=S do in these assays?
GLS inh: 2%; POLI inh: inconclusive; APEX1 inh: -3%; POLK inh: -22%; POLH inh: inconclusive; POLB inh: inconclusive

What do the screens show for `COc1ccccc1NC(=O)COC(=O)c1cn(C)c2ccccc12`?
GLS inh: -4%; POLI inh: 4%; APEX1 inh: -7%; POLK inh: -2%; POLH inh: -9%

Results for CC1=C2C3OC(=O)[C@H](C)[C@H]3CC[C@@]2(C)C=CC1=O (some centres undefined) ?
APEX1 inh: 1%; POLK inh: -7%[19.4 µM]

What do the screens show for `CCCCCCCC/C=C\CCCCCCCC(=O)OC[C@@H](COP(O)(O)=S)OC`?
APEX1 inh: inconclusive; POLK inh: 17µM*

What do the screens show for `Cc1ccc(C2NC(=S)NC(c3ccc(C)cc3)C23C(=O)NC(=O)NC3=O)cc1` (centres undefined)?
GLS inh: 6%; POLI inh: 8%; APEX1 inh: -2%; POLK inh: -7%; POLH inh: -10%; POLB inh: 32%

What do the screens show for `Cc1[nH]c2ccc(Cl)cc2c1C1=CCNCC1`?
APEX1 inh: -1%; POLK inh: -5%[60.1 µM]

How did CC[C@@]1(O)CC(O)c2c(cc3c(c2O)C(=O)c2c(O)ccc(O)c2C3=O)C1C(=O)OC (some centres undefined) do in these assays?
APEX1 inh: inconclusive; POLK inh: 25µM*

Results for COc1ccc2oc(=O)c(C(=O)NCCc3c(C)[nH]c4ccc(F)cc34)cc2c1 ?
GLS inh: 7%; POLI inh: inconclusive; POLK inh: 4%; POLH inh: -16%; POLB inh: 23%

Results for Cc1cc(NC(=O)c2cccn(Cc3ccccc3)c2=O)no1 ?
GLS inh: -3%; POLI inh: 20%; POLK inh: -5%[60.1 µM]; POLH inh: -9%; POLB inh: 12%

How did Cc1[nH]n(-c2ccccc2)c(=O)c1C(c1ccc([N+](=O)[O-])cc1)c1c(C)[nH]n(-c2ccccc2)c1=O do in these assays?
GLS inh: -5%; POLI inh: 0.71µM*; APEX1 inh: 5%; POLK inh: -3%; POLH inh: -6%; POLB inh: 7%

What do the screens show for `Oc1ccc2c3c1OC1C(O)CC[C@]4(O)C(C2)N(CC2CCC2)CC[C@]314` (some centres undefined)?
APEX1 inh: 2%; POLK inh: inconclusive

How did O=C1C[C@@H](c2ccc(O)cc2)Oc2cc(O)cc(O)c21 do in these assays?
GLS inh: 13%; POLI inh: 11%; APEX1 inh: -2%; POLK inh: -2%; POLH inh: -14%; POLB inh: -19%

What do the screens show for `COc1ccc(CCn2c(O)c(/C=N/N3CCOCC3)c(=O)[nH]c2=O)cc1OC`?
GLS inh: 32%; POLI inh: 19%; APEX1 inh: 1%; POLK inh: 5%; POLH inh: -7%; POLB inh: 9%

What do the screens show for `C#C[C@]1(O)CCC2C3CC=C4C[C@H](O)CC[C@]4(C)C3CC[C@@]21C` (some centres undefined)?
GLS inh: 4%; POLI inh: -18%; POLK inh: -5%; POLH inh: -10%

How did COc1ccc(/C=N/N=C(/N)N[N+](=O)[O-])c(OC)c1 do in these assays?
GLS inh: 14%; POLI inh: 4%; APEX1 inh: 3%; POLK inh: -14%; POLH inh: -8%; POLB inh: -3%

What do the screens show for `Cc1c(NC(=O)C(C)OC(=O)Cc2ccccc2)c(=O)n(-c2ccccc2)n1C` (centres undefined)?
GLS inh: -12%; POLI inh: 42%; APEX1 inh: -2%; POLK inh: -3%; POLH inh: -10%; POLB inh: 16%

Results for C#CCN(C)[C@H](C)Cc1ccccc1 ?
GLS inh: 1%; POLI inh: 79µM*; APEX1 inh: 5%; POLK inh: -7%; POLH inh: -11%; POLB inh: -29%

What do the screens show for `O=C1C(Cl)=C(Cl)C(=O)C(Cl)=C1Cl`?
APEX1 inh: 40µM*; POLK inh: inconclusive

How did O=c1[nH]c(=S)n(-c2ccccc2F)c(O)c1C=NCc1ccco1 do in these assays?
GLS inh: 0%; POLI inh: 8%; APEX1 inh: -2%; POLK inh: 3%; POLH inh: -1%; POLB inh: 13%

What do the screens show for `COc1cc2c(cc1OC)-c1c(OC)c(OC)cc3c1[C@H](C2)[N+](C)(C)CC3`?
GLS inh: 6%; POLI inh: inconclusive; APEX1 inh: -2%; POLK inh: -35%; POLH inh: -1%; POLB inh: 50µM*

How did CCc1ccc(N2NC(=O)/C(=C/C=C/c3ccco3)C2=O)cc1 do in these assays?
GLS inh: -17%; POLI inh: 18µM*; APEX1 inh: 2%; POLK inh: inconclusive; POLH inh: inconclusive; POLB inh: inconclusive

Results for CCCCCN1C(=O)c2cc(OC)ccc2[C@@]2(C(=O)OCC)Cc3cc(Cl)ccc3[C@@H]12 ?
GLS inh: 57%

Results for C/C=C(\C)C(=O)OC1C(C)=C2C(C1OC(=O)CCCCC)C(C)(OC(C)=O)CC(OC(=O)CCC)C1(O)C2OC(=O)C1(C)O (centres undefined) ?
APEX1 inh: inconclusive; POLB inh: 25µM*
